Reference: PubChem BioAssay
Values without a mark were called inactive. Active and inactive are the calls of the source.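 Rule for the calls: active = inhibition of the reporter signal at or above 50%; inactive = inhibition below 50%.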

assay: inhibitors of poly I:C-induced TLR3 signaling, primary screen, cell-based, poly I:C stimulus, luciferase, 10K MLSCN set (AID 602277); conditions: HEK293-TLR3 RL24 IRF3 luciferase reporter, at 10 µM, hits give high values

| Compound | inhibition |
| --- | --- |
| COc1ccc(C)cc1NC(=O)CN1CCN(S(=O)(=O)c2ccc(Cl)cc2)CC1 | 15.6% |
| COc1cccc(C(=O)Nc2c(C(N)=O)oc3ccccc23)c1 | 25.5% |
| O=C(CC(Cc1ccccc1)C(=O)O)NCCc1ccc2c(c1)OCO2 (stereo not given) | 23.4% |
| CC(=O)c1cccc(NC(=O)CCNS(=O)(=O)c2cccc3nsnc23)c1 | 17.2% |
| COc1ccc(-n2c(=O)cc(N3CCN(Cc4ccccc4)CC3)[nH]c2=O)cc1 | 18.9% |
| Cc1cc(N2C(=O)C(O)=C(C(=O)c3ccc(C)o3)C2c2cccs2)no1 (stereo not given) | -26.2% |
| COC(=O)C1=C(C)NC(C)=C(C(=O)OC)C1C(=O)OC1CCCCC1=O (stereo not given) | 27.7% |
| O=C(Cc1cccs1)Nc1ccccc1NC(=O)Cc1cccs1 | 34.9% |
| CCOC(=O)c1cc2c(=O)n3ccccc3nc2n(CCCOC)c1=NC(=O)C(C)(C)C | 16.3% |
| CCOC(=O)c1cc(-c2ccco2)nc2c1c(C)nn2CCC#N | -3.59% |
| Cc1cc(C)c(C#N)c(SCC(=O)Nc2ccc(S(=O)(=O)Nc3onc(C)c3C)cc2)n1 | 24.3% |
| O=c1c2nnn(Cc3ccc(Cl)cc3)c2ncn1Cc1ccc(F)cc1 | 20.6% |
| Cc1ccc2c(c1)CCCN2C(=O)C1CCCO1 (stereo not given) | 17.6% |
| CC1(C)NC(=O)N(CC(O)COc2ccc(-c3ccccc3)cc2)C1=O (stereo not given) | 1.46% |
| CS(=O)(=O)NCc1nnc(SCC(=O)NC2CCCCC2)n1-c1ccc(F)cc1 | 26.3% |
| O=C(NCC1CCCO1)c1cccc(N2C(=O)C3C4C=CC(C4)C3C2=O)c1 (stereo not given) | 10.8% |
| CC(=O)Nc1cccc(NC(=O)C2CCCN2C(=O)Nc2ccc(C)cc2)c1 (stereo not given) | 20.3% |
| COc1cccc(CN=CC2=C(O)CC(C)(C)CC2=O)c1OC | 3.58% |
| COC(=O)Cn1c(CN2CCOCC2)nc2c1c(=O)n(C)c(=O)n2C | 32.9% |
| O=C(O)c1[nH]c2ccc(Cl)cc2c1CC(=O)N1CCN(C(=O)c2ccco2)CC1 | 0.844% |

| Compound | inhibition |
| --- | --- |
| CC1CCN(c2oc(-c3cccc4ccccc34)nc2C#N)CC1 | -95.3% |
| Cc1ccc(S(=O)(=O)N2CCN(C(=O)CSC3CCCC3)CC2)c(C)c1 | 14.9% |
| CCOC(=O)c1sc2nc(SCC#N)n(CCCN3CCCC3=O)c(=O)c2c1C | -8.03% |
| COc1cc(C(Nc2ccc3c(c2)OCO3)C(=O)NC2CCCCC2)cc(OC)c1OC (stereo not given) | 28.3% |
| Cc1cc2c(cc(C(=O)OCC(=O)NCc3cccs3)n2C(C)C)o1 | 77.6% (active) |
| O=C(CSc1nc2ccccc2nc1SCC(=O)N1CCOCC1)N1CCOCC1 | 27.5% |
| Cc1onc(-c2ccccc2Cl)c1C(=O)Nc1cnn(Cc2ccccc2)c1 | 32.6% |
| CC(NC(=O)c1ccco1)c1ccc2c(c1)OCCO2 (stereo not given) | 15.1% |
| Cc1nc2ccccc2n1CCC(=O)Nc1cccc(F)c1 | 4.83% |
| O=C(NC1CCCCCC1)C1CCCN(S(=O)(=O)c2cccs2)C1 (stereo not given) | 2.4% |
| COc1ccc(CC(=O)OCn2nnc3ccccc3c2=O)cc1 | 16.4% |
| CCCNC(=O)Nc1ccccc1C(=O)Nc1ccc(OC)cc1 | 30.5% |
| CCSc1nnc(N2C(=O)CC(c3ccsc3)C3=C2CC(C)(C)CC3=O)s1 (stereo not given) | 35.7% |
| COc1ccccc1-n1c(SCC(=O)Nc2ccc3c(c2)OCO3)nc2c(c1=O)SCC2 | 7.78% |
| COc1ccc(S(=O)(=O)Cc2ccc(C(=O)N3CCOCC3)o2)cc1 | 19.3% |
| Cc1ccc(S(=O)(=O)NCCSc2nnnn2-c2ccc(C(N)=O)cc2)cc1 | 12.6% |
| O=C(c1cccc(C(=O)N2CCN(c3ccc(F)cc3)CC2)c1)N1CCN(c2ccc(F)cc2)CC1 | -5.26% |
| CCOCCCNC(=O)c1cc2sc(Cl)cc2n1CC | 19.5% |
| CCOc1ccc(NC(=O)CN2CCN(CC(=O)c3ccc(OCC)cc3)CC2)cc1 | 24.5% |
| CC1CCCC(N2CCN(C(=O)c3ccc(F)cc3)CC2)C1 (stereo not given) | 43.9% |
